Measured values reported in ChEMBL document CHEMBL2218924, “A broad activity screen in support of a chemogenomic map for kinase signalling research and drug discovery” (Biochem J, 2013).

Tests used:
[1] = biological target: Proto-oncogene tyrosine-protein kinase Src (Homo sapiens) (UniProt P12931); details: at 1 µM
[2] = biological target: Proto-oncogene tyrosine-protein kinase Src (Homo sapiens) (UniProt P12931); details: at 10 µM
[3] = biological target: Serine/threonine-protein kinase mTOR (Homo sapiens) (UniProt P42345); details: at 1 µM
[4] = biological target: Serine/threonine-protein kinase mTOR (Homo sapiens) (UniProt P42345); details: at 10 µM
[5] = biological target: Serine/threonine-protein kinase mTOR (Homo sapiens) (UniProt P42345); details: at 1 µM; remark: listed apart in the source
[6] = biological target: Serine/threonine-protein kinase mTOR (Homo sapiens) (UniProt P42345); details: at 10 µM; remark: listed apart in the source
[7] = biological target: Ribosomal protein S6 kinase beta-1 (Homo sapiens) (UniProt P23443); details: at 1 µM
[8] = biological target: Ribosomal protein S6 kinase beta-1 (Homo sapiens) (UniProt P23443); details: at 10 µM
[9] = biological target: Serine/threonine-protein kinase Nek6 (Homo sapiens) (UniProt Q9HC98); details: at 10 µM
[10] = biological target: Serine/threonine-protein kinase Nek7 (Homo sapiens) (UniProt Q8TDX7); details: at 1 µM
[11] = biological target: Serine/threonine-protein kinase Nek7 (Homo sapiens) (UniProt Q8TDX7); details: at 10 µM
[12] = biological target: T1, Serine/threonine-protein kinase NLK (Homo sapiens) (UniProt Q9UBE8); details: at 1 µM
T1 sequence (whole entry): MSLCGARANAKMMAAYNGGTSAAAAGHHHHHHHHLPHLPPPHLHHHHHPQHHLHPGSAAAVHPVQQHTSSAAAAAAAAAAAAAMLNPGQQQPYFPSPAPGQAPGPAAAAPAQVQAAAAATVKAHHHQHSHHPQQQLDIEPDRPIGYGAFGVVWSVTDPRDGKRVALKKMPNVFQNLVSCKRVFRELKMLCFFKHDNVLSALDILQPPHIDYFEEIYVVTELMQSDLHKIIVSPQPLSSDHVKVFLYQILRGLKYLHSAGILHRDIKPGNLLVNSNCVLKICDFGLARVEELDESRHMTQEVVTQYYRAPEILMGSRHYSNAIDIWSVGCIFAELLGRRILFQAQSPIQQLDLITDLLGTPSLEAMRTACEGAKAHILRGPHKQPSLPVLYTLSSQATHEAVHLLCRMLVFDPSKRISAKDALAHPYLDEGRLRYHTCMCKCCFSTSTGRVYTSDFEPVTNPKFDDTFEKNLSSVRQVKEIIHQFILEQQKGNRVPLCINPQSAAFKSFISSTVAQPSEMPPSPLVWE

[13] = biological target: T1, Serine/threonine-protein kinase NLK (Homo sapiens); details: at 10 µM
[14] = biological target: Serine/threonine-protein kinase PAK 2 (Homo sapiens) (UniProt Q13177); details: at 1 µM
[15] = biological target: Serine/threonine-protein kinase PAK 2 (Homo sapiens) (UniProt Q13177); details: at 10 µM
[16] = biological target: Serine/threonine-protein kinase PAK 4 (Homo sapiens) (UniProt O96013); details: at 1 µM
[17] = biological target: Serine/threonine-protein kinase PAK 4 (Homo sapiens) (UniProt O96013); details: at 10 µM
[18] = biological target: Serine/threonine-protein kinase Nek6 (Homo sapiens) (UniProt Q9HC98); details: at 1 µM
[19] = biological target: T2, Eukaryotic elongation factor 2 kinase (Homo sapiens) (UniProt O00418); details: at 1 µM
T2 sequence (whole entry): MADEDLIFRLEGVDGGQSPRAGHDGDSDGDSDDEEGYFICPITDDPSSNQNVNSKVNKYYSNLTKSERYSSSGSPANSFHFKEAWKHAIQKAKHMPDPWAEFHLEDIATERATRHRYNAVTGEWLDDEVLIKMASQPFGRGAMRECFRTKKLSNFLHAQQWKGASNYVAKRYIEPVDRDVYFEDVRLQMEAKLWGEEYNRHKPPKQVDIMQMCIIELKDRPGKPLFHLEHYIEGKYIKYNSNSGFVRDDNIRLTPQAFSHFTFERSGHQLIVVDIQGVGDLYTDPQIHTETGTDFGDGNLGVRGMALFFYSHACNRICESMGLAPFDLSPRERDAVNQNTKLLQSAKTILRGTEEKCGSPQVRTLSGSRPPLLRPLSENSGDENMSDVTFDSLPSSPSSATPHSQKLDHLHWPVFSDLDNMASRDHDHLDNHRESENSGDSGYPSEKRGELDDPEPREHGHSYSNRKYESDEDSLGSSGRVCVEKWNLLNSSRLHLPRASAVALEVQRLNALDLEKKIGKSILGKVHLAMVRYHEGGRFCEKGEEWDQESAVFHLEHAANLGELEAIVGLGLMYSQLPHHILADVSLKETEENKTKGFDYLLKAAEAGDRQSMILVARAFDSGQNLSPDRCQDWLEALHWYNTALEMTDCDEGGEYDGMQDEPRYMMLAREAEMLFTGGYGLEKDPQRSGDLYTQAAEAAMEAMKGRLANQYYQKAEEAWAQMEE

[20] = biological target: T2, Eukaryotic elongation factor 2 kinase (Homo sapiens); details: at 10 µM

Chain of Serine/threonine-protein kinase Nek7 (Homo sapiens) (Q8TDX7 whole entry, looked up): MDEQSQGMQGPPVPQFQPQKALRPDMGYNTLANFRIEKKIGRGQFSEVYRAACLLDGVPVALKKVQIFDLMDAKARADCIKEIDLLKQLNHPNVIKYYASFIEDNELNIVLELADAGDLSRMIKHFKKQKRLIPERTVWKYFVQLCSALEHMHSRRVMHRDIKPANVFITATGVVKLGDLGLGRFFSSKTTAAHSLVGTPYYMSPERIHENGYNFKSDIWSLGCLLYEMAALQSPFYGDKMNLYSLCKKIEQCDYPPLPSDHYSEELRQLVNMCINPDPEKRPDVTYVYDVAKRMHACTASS
Chain of Serine/threonine-protein kinase PAK 2 (Homo sapiens) (Q13177 whole entry): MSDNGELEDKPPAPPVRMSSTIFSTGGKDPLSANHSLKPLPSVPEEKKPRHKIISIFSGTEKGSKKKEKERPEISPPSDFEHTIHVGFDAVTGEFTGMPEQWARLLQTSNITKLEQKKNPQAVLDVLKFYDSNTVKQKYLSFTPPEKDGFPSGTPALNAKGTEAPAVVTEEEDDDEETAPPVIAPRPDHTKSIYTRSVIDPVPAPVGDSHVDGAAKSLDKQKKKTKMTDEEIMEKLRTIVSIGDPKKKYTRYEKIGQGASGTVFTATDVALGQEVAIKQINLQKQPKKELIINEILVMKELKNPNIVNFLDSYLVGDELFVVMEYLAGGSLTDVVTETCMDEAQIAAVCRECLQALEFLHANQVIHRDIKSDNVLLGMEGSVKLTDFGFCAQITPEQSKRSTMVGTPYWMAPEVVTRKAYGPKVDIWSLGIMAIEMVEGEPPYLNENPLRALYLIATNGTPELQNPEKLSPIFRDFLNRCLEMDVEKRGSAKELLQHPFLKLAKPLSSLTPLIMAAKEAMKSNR
Chain of Proto-oncogene tyrosine-protein kinase Src (Homo sapiens) (P12931 2-536 limits assumed): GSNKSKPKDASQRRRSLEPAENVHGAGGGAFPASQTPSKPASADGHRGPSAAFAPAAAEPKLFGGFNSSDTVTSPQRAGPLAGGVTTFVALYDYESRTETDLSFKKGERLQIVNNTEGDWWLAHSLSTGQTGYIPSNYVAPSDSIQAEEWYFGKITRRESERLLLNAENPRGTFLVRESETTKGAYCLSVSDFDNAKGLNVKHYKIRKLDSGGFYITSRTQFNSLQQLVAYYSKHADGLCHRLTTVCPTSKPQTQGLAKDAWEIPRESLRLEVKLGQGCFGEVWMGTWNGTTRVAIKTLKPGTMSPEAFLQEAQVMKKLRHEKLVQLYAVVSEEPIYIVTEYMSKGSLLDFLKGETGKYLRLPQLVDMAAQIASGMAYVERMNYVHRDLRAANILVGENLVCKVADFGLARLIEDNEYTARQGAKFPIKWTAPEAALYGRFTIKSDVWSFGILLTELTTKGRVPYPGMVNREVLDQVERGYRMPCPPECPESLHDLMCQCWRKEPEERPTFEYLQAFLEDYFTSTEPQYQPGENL
Chain of Serine/threonine-protein kinase PAK 4 (Homo sapiens) (O96013 whole entry, looked up): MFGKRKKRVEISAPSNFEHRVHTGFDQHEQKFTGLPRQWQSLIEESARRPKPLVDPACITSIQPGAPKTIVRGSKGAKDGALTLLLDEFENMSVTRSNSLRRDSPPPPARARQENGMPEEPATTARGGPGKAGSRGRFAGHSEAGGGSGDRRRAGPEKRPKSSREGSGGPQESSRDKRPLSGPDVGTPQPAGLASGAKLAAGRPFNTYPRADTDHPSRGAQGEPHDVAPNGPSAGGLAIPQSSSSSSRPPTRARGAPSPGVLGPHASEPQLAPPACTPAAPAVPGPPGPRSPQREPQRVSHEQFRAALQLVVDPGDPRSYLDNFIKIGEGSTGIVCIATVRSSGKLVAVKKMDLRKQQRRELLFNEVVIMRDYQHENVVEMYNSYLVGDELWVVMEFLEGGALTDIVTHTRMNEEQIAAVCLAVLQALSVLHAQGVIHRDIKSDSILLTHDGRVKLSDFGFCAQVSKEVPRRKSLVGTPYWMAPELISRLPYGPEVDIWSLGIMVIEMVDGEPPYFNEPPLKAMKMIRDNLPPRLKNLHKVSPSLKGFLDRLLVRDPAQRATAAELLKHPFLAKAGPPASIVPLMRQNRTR
Chain of Serine/threonine-protein kinase Nek6 (Homo sapiens) (Q9HC98 whole entry): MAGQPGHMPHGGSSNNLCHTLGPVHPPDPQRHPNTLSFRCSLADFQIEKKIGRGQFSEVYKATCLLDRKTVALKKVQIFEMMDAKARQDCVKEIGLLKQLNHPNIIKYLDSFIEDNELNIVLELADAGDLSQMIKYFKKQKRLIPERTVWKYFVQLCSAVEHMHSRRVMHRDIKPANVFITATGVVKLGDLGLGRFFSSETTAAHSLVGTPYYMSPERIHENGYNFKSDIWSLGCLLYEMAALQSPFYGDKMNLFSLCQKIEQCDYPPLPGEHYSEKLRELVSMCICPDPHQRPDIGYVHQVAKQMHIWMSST
Chain of Ribosomal protein S6 kinase beta-1 (Homo sapiens) (P23443 whole entry, looked up): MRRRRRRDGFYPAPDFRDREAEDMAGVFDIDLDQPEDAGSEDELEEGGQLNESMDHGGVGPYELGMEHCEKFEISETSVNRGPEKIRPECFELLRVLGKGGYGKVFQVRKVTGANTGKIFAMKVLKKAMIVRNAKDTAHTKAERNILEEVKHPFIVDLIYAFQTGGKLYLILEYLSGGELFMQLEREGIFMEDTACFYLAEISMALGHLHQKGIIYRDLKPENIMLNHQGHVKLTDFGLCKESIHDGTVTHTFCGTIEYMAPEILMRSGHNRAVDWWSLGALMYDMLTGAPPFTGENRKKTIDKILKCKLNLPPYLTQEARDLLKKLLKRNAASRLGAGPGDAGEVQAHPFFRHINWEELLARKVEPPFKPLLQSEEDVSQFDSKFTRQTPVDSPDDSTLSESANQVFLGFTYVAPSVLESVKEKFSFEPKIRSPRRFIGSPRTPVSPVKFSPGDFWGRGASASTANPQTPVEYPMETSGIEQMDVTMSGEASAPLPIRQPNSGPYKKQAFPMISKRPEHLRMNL

SMILES	residual activity [1] [%]	residual activity [2] [%]	residual activity [3] [%]	residual activity [4] [%]	residual activity [5] [%]	residual activity [6] [%]	residual activity [7] [%]	residual activity [8] [%]	residual activity [9] [%]	residual activity [10]	residual activity [11]	residual activity [12] [%]	residual activity [13] [%]	residual activity [14] [%]	residual activity [15] [%]	residual activity [16] [%]	residual activity [17] [%]	residual activity [18]	residual activity [19]	residual activity [20] [%]
COc1cc2ncnc(Nc3ccc(OCc4ccccc4)cc3)c2cc1OC	81	77	96	107	105	97	82	53	94	98% (inactive)	89% (inactive)	111	90	113	99	107	97			
CC(C)(C)c1cc(C=C(C#N)C#N)cc(Br)c1O		75			102		110	42	118	114% (inactive)	116% (inactive)		53	125	104	113	100	117% (inactive)		
COc1ccc2c(c[n+](C)c3c4cc5c(cc4ccc23)OCO5)c1OC	74	69		88	98	89	130	63	68	100% (inactive)	137% (inactive)	92	76		81					
C[S+]([O-])c1ccc(-c2nc(-c3ccc(F)cc3)c(-c3ccncc3)[nH]2)cc1 (stereo not given)	112	65	106	89	86	96	103	87	103	101% (inactive)	116% (inactive)	62	24	110	100	106	106	112% (inactive)	111% (inactive)	91
O=c1[nH]c2ccccc2n1C1CCN(Cc2ccc(-c3nc4cc5[nH]cnc5cc4nc3-c3ccccc3)cc2)CC1	93	96	95	98	89	102	70	56	116	111% (inactive)	69% (inactive)	105	84	103	85	98	74	109% (inactive)		
CCc1nc(-c2ccc(OC)cc2)[nH]c1-c1ccncc1					103	73		62	117	106% (inactive)	104% (inactive)			107	110	111	100	116% (inactive)		
COC(=O)[C@@]1(O)C[C@H]2O[C@]1(C)n1c3ccccc3c3c4c(c5c6ccccc6n2c5c31)C(=O)NC4	35	5	90	70	89	79	6	1	120	103% (inactive)	95% (inactive)	42	10	19	2	3	0	104% (inactive)		
